High-throughput results as filed in PubChem.
DRD3 agonist – D3 dopamine receptor (human) agonism. P35462. D3R DiscoveRx beta-arrestin cells, luminescence, 90 min. max activation, %. 410,000 tested, 0.58% active. AID 652048; in the data active means max activation above about 30%; further: 0% is about no effect
Target sequence (P35462 whole entry, looked up): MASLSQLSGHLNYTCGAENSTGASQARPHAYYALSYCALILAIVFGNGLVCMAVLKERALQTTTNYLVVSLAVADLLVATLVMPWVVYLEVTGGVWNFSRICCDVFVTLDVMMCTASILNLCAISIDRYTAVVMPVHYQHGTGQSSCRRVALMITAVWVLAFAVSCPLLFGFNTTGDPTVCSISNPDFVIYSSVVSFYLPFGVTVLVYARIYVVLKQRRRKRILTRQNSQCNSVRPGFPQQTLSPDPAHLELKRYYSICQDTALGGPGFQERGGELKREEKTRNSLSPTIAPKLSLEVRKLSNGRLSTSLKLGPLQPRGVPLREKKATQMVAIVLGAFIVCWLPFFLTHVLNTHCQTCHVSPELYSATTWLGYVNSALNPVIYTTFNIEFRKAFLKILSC
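Agonist mode: compounds and dopamine controls were applied to plated cells for 90 min at 37 degrees C after an overnight attachment at 1500 cells/well. Luminescent read-out followed 30 - 60 minutes at room temperature with DiscoveRx detection reagent.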
ClpP mod – qHTS Assay for Activators of ClpP. AID 651965, 2013. ATP-dependent Clp protease proteolytic subunit (Bacillus subtilis (strain 168)), P80244. purified B. subtilis ClpP, FRET peptide cleavage, 20 min. Potency, µM (doses to about 57.5 µM), inactives show top-dose activity change, negative = active. 340,000 tested, 1.9% active; active means well fitted falling curve with a large enough effect; inconclusive means small, poorly fitted or top-dose-only effect; inactive means no such curve, though single readings can be large or run the other way; further: potency means the concentration at half of the fitted maximal effect; the source files actives as falling curves though it sought activators and does not explain the sign; nearly all actives have a fitted effect of over 65% in size
Target sequence (P80244 whole entry, looked up): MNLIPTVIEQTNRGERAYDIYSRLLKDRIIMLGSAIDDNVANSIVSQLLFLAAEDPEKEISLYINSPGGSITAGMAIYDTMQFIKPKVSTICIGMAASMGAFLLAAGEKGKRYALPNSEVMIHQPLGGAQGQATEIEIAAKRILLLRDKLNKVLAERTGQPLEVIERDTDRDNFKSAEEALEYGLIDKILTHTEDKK
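Purified B. subtilis ClpP, 10 microg/mL final in Tris/HCl pH8 with KCl, BSA, glycerol and Tween-20, cleaved an Abz/nitrotyrosine-quenched decapeptide. Fluorescence (ex 320, em 430) was read at 0 and 20 min at room temperature. Delta was normalized to 5.8 microM ADEP and DMSO/no-enzyme controls.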
IL-1B inflam inh – inhibitors of inflammasome signaling (IL-1 beta secretion). 360,000 tested, 4.7% active. AID 743279. THP-1 LPS/ATP IL-1B secretion, AlphaLISA, 16 h; hits give low values. activity change, % at 57.5 µM; in the data active means activity change below about -50%; inconclusive means mostly about -30% to -49%; further: on the % scale 0 is the no-effect control and ±100 the full control effect
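THP-1 cells pretreated 1 hr with compounds (up to 57.5 uM final), then stimulated with LPS (250 ng/mL final) plus ATP (1.25 mM final); secreted IL-1B measured by AlphaLISA after 16 hr, decreased signal indicating inhibition.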
TDP1 cell noCPT – qHTS for Inhibitors of human tyrosyl-DNA phosphodiesterase 1 (TDP1): qHTS in cells in absence of CPT; DT40 Tdp1-/- hTDP1 cells, no CPT, ATP luminescence, 48 h; Potency, µM (series often up to 46.2 µM), inactives show top-dose activity change, negative = growth inhibition, most hits filed as inhibitors; 420,000 tested, 15% active; AID 686978, 2013; further: potency means the concentration at half of the fitted maximal effect; on the % scale 0 is the no-effect control and ±100 the full control effect; nearly all actives have a fitted effect of over 55% in size
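No-CPT arm: Tdp1-/-;hTDP1 DT40 cells (400/well) plus compounds, incubated ≥48 hr at 37 °C. Readout CellTiter-Glo luminescence.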
DRD3 antagonist – blocks the human D3 dopamine receptor | D3R cells, DiscoveRx beta-arrestin luminescence, antagonist mode; hits give low values | max response, negative = inhibition, % | 360,000 tested, 2.5% active | AID 652054; in the data active means max response below about -50%; inconclusive means no clear call, values can overlap the other calls; further: on the % scale 0 is the no-effect control and ±100 the full control effect
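Cells expressing the human receptor were seeded at 1500 cells/well, incubated overnight at 37 degrees C in 5% CO2, then exposed to library compounds with dopamine controls for 90 minutes at 37 degrees C before luminescent detection.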
DT40 TDP1 CPT – DT40-hTDP1 cell growth loss with CPT; chicken DT40 Tdp1-/-;hTDP1 cells + 20 nM CPT, ATP luminescence, 48 h; Potency, µM (series often up to 46.2 µM), for inactives: at the top dose activity change, negative = growth inhibition, actives largely listed as inhibitors; 420,000 tested, 12% active; further: potency means the concentration at half of the fitted maximal effect; on the % scale 0 is the no-effect control and ±100 the full control effect; nearly all actives have a fitted effect of over 55% in size
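Chicken DT40 Tdp1-/- cells complemented with human TDP1, 400 cells/well, exposed to compounds plus 20 nM camptothecin for at least 48 h at 37 C; viability read as ATP content by CellTiter-Glo luminescence.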
Active calls of the source: *; [ ] = another dose, or the depositor's remark. Only some compounds are listed: those with a hit (about 21% of all), similar ones and a draw of the others. Unless noted, the call rests on the fitted dose curve; in most records, active means well fitted inhibition curve with a large enough effect; inconclusive means small, poorly fitted or top-dose-only effect; inactive means flat fitted curve, though single readings scatter.

`COc1cc(NC(=O)c2cccc(Cl)c2)c(OC)cc1NC(=O)CN1CCCCC1` gave DRD3 agonist 5, IL-1B inflam inh -79*, TDP1 cell noCPT inconclusive, DRD3 antagonist 14 and DT40 TDP1 CPT inconclusive.
`C=CCC(CC=C)(CNC(=O)C(=O)Nc1cccc(C(F)(F)F)c1)c1ccccc1` gave DRD3 agonist -3, ClpP mod -1%, TDP1 cell noCPT 21µM* and DT40 TDP1 CPT 18µM*.
`Cc1ccccc1CNC(=O)c1ccc(-n2c(C)cc3c2CCCC3)cc1` gave DRD3 agonist -6, ClpP mod -7%, TDP1 cell noCPT inconclusive and DT40 TDP1 CPT inconclusive.
`O=C(Cc1ccc(-c2ccccc2)cc1)NNC(=S)NCc1ccco1` gave DRD3 agonist 8, IL-1B inflam inh 19, TDP1 cell noCPT 16µM*, DRD3 antagonist 2 and DT40 TDP1 CPT inconclusive.
Screening Cc1ccc(F)cc1C(=O)N1CCCC(C)(C(=O)NS(=O)(=O)C2CC2)C1 (centres undefined) returned DRD3 agonist 9, ClpP mod 0%, IL-1B inflam inh 17, TDP1 cell noCPT 2.6µM*, DRD3 antagonist 0 and DT40 TDP1 CPT inconclusive.
O=C(Nc1nc2ccccc2[nH]1)c1cccc(Br)c1 was read as DRD3 agonist 2, IL-1B inflam inh 9, TDP1 cell noCPT inconclusive, DRD3 antagonist 3 and DT40 TDP1 CPT inconclusive.
C=CCCC(=O)Nc1ccc(Br)cn1 was read as DRD3 agonist 4, IL-1B inflam inh -14, TDP1 cell noCPT 18µM*, DRD3 antagonist 1 and DT40 TDP1 CPT inconclusive.
Screening Cc1cccc(C)c1OCC(=O)Nc1cccc(S(=O)(=O)N2CCCCCC2)c1 returned DRD3 agonist -1, ClpP mod -1%, IL-1B inflam inh -5, TDP1 cell noCPT 21µM*, DRD3 antagonist 0 and DT40 TDP1 CPT 21µM*.
`Cc1ccc(NC(=O)c2nnn(Cc3cccc(C(F)(F)F)c3)c2N)c(C)c1` gave DRD3 agonist 7, ClpP mod 4%, TDP1 cell noCPT inconclusive and DT40 TDP1 CPT inconclusive.
CCOc1ccccc1NC(=O)c1c(NC(=O)c2ccncc2)sc2c1CCC(C(C)(C)C)C2 (centres undefined) was read as DRD3 agonist -7, ClpP mod 6%, TDP1 cell noCPT -17% and DT40 TDP1 CPT -23%.
`COc1ccc(CN(C)C(=O)c2ccc(NS(=O)(=O)c3ccccc3)cc2)c(OC)c1` gave DRD3 agonist -9, IL-1B inflam inh -22, TDP1 cell noCPT inconclusive, DRD3 antagonist 10 and DT40 TDP1 CPT inconclusive.
Screening Cn1ncc2nc(SCC(=O)Nc3ccc(Br)cc3F)n(Cc3ccccc3)c(=O)c21 returned DRD3 agonist 7, ClpP mod 1%, TDP1 cell noCPT inconclusive and DT40 TDP1 CPT inconclusive.
For COc1ccc(NS(=O)(=O)c2ccc(N3CCOCC3)c(NC(=O)c3ccc(F)cc3)c2)cc1 the results were DRD3 agonist 9, ClpP mod 0%, IL-1B inflam inh -12, TDP1 cell noCPT 13µM*, DRD3 antagonist 22 and DT40 TDP1 CPT 8.2µM*.
CCOc1ccccc1NC(=O)N(Cc1ccc(F)cc1)C1CCN(CC)CC1 was read as DRD3 agonist -11, ClpP mod -1%, TDP1 cell noCPT inconclusive and DT40 TDP1 CPT inconclusive.
For Nc1nn(-c2ccccc2)c(N)c1N=Nc1ccccc1 the results were DRD3 agonist -13, ClpP mod 1%, IL-1B inflam inh 15, TDP1 cell noCPT 4.6µM*, DRD3 antagonist 3 and DT40 TDP1 CPT 4.1µM*.
Screening N#C/C(=C/c1cccs1)c1nc2ccccc2[nH]1 returned DRD3 agonist -8, ClpP mod -1%, IL-1B inflam inh 9, TDP1 cell noCPT inconclusive, DRD3 antagonist -3 and DT40 TDP1 CPT inconclusive.
For NS(=O)(=O)c1ccc(N2CCOCC2)c(C(=O)NCc2ccc3c(c2)OCO3)c1 the results were DRD3 agonist 9, ClpP mod -1%, IL-1B inflam inh 9, TDP1 cell noCPT inconclusive, DRD3 antagonist 8 and DT40 TDP1 CPT inconclusive.
For COC(=O)c1cncn1Cc1ccccc1 the results were DRD3 agonist 4, IL-1B inflam inh 12, TDP1 cell noCPT 6%, DRD3 antagonist 5 and DT40 TDP1 CPT 3%.
Screening CCOC(=O)Cn1c(C(F)(F)F)nc2nc(Cl)c(Cl)nc21 returned DRD3 agonist 1, ClpP mod inconclusive, IL-1B inflam inh -92*, TDP1 cell noCPT -28%, DRD3 antagonist 8 and DT40 TDP1 CPT 4%.
For CN(C)c1ccc(/C=C/N2C=CCc3c2ccc2ccccc32)cc1 the results were ClpP mod -7%, TDP1 cell noCPT 0.089µM* and DT40 TDP1 CPT 0.079µM*.
Screening Cc1cc(C)c(NC(=O)CCN2C(=O)c3ccccc3Sc3ncccc32)c(C)c1 returned DRD3 agonist -11, ClpP mod -1%, TDP1 cell noCPT 21µM* and DT40 TDP1 CPT inconclusive.
`CCSC(=O)N1c2ccc(OC)cc2C=CC1C#N` (centres undefined) gave DRD3 agonist -5, ClpP mod -28%, IL-1B inflam inh -7, TDP1 cell noCPT 0.0052µM*, DRD3 antagonist -18 and DT40 TDP1 CPT 0.0082µM*.
Screening COc1cc2c(cc1Cl)/C(=C\CCN(C)C)c1ccccc1S2 returned DRD3 agonist -58, ClpP mod -3%, IL-1B inflam inh -103*, TDP1 cell noCPT inconclusive, DRD3 antagonist -92* and DT40 TDP1 CPT 18µM*.
COc1cccc(-c2cc(C(=O)NCC3CCCO3)c3cc(C)cc(C)c3n2)c1 (centres undefined) was read as DRD3 agonist 66*, ClpP mod inconclusive, IL-1B inflam inh -9, TDP1 cell noCPT 26µM*, DRD3 antagonist 34 and DT40 TDP1 CPT 23µM*.
